# Experimental data published in PubChem BioAssay (Tox21).
# Active and inactive are the calls of the source. Where a call stands in place of a potency, no number is given. The call rests on the fitted dose curve; in most records, active means well fitted activation curve with a large enough effect in the repeat runs; inconclusive means weak or mixed curves; inactive means flat fitted curve, though single readings scatter.
# Experiment: Caspase-3/7 induction in CHO-K1 cells by small molecules, qHTS assay (AID 1346980); further: nearly all actives have a fitted effect of over 15% in size
# Conditions: CHO-K1 caspase-3/7 induction, Caspase-Glo luminescence, 17 h; series mostly up to 92.4 µM
# Source text: National Center for Advancing Translational Sciences [NCATS]
# NIH Chemical Genomics Center [NCGC]
# U.S. Environmental Protection Agency [EPA]
# National Institutes of Environmental Health Sciences [NIEHS]
# National Toxicology Program [NTP]
# Apoptosis is a process of programmed cell death and plays a central role in the development of multicellular organisms. It is a highly regulated process and induces cell death by activating caspases, which are the members of cysteine aspartic acid-specific protease (caspase) family. Caspases involved in apoptosis are classified by their mechanism of action as initiator caspases (caspase-2, -8, -9 and -10) and executioner caspases (caspase-3, -6, and -7). Inhibition of apoptosis results in number of cancers, autoimmune diseases, inflammatory diseases and viral infection. To identify small molecule compounds that induce apoptosis, a homogeneous, luminescent Caspase-Glo 3/7 assay was used. Wild type CHO-K1 cells were used to screen Tox21 libraries for identifying caspase-3/7 activity inducers.
# CHO-K1 cells were dispensed at 1,500 per well in 5uL of culture medium into white solid bottom 1536-well plates (Corning Life Sciences, Corning, NY) using a Multidrop Combi (Thermo Scientific, Waltham, MA) dispenser. The assay plates were incubated at 37 C and 5% CO2 for 5hr, and then 23nL of compounds dissolved in DMSO and positive control were transferred using a Pintool station (Wako, San Diego, CA). The assay plates were incubated at 37C and 5% CO2 for 17hr. For caspase-3/7 activity read, 4uL of Caspase-Glo 3/7 reagent (Promega Corporation, Madison, WI) was added to each well of the assay plates using Flying Reagent Dispenser (FRD, Aurora Discovery, San Diego, CA) and incubated the assay plates at room temperature for 30min. The luminescence signal was quantified using a ViewLux plate reader (Perkin Elmer, Shelton, CT).
row,SMILES,Potency
1,CN1CCC(Nc2ncc3ncnc(Nc4ccc(F)c(Cl)c4)c3n2)CC1,inactive
2,CCCCCCCC[P+](CCCCCCCC)(CCCCCCCC)CCCCCCCC,inactive
3,NNc1nc(-c2ccc(N)cc2)cs1,inactive
4,O=c1[nH]sc2ccccc12,inactive
5,CN(C)c1ccc(C2(c3ccc(N(C)C)cc3)OC(=O)c3cc(N(C)C)ccc32)cc1,inactive
6,OCc1c[nH]c2ccccc12,inactive
7,O=C(O)c1c(Cl)cccc1Cl,inactive
8,CC(C)(C)C1CCC(CC2=C(O)c3ccccc3C(=O)C2=O)CC1 (stereo not given),inactive
9,O=C1c2ccccc2Cc2ccccc21,inactive
10,Cc1nc(-c2ccc3c(c2)CCN(CCC2CCC(NC(=O)/C=C/c4ccc(F)cc4)CC2)CC3)no1 (stereo not given),inactive
11,CS(=O)(=O)CCNCc1ccc(-c2ccc3ncnc(Nc4ccc(OCc5cccc(F)c5)c(Cl)c4)c3c2)o1,inactive
12,CCCCCCCCOc1ccccc1C(=O)Nc1ccc(C(=O)OCC[N+](C)(CC)CC)cc1,inactive
13,CN(C)[C@@H]1C(=O)C(C(N)=O)=C(O)[C@@]2(O)C(=O)C3=C(O)c4c(O)ccc(Cl)c4[C@@H](O)[C@H]3C[C@@H]12,inactive
14,Cc1ccc(-n2nc(C(C)(C)C)cc2NC(=O)Nc2ccc(OCCN3CCOCC3)c3ccccc23)cc1,inactive
15,COCCCC/C(=N\OCCN)c1ccc(C(F)(F)F)cc1,inactive
16,O=C(Oc1ccccc1)c1ccccc1C(=O)Oc1ccccc1,inactive
17,CCCCCCCCCCCCCCCCCC[N+](C)(C)C,inactive
18,[Cl][Bi]([Cl])([c]1ccccc1)([c]1ccccc1)[c]1ccccc1,inactive
19,CC[C@H](c1ccc(O)cc1)[C@@H](CC)c1ccc(O)cc1,inactive
20,CCCCCCCC(=O)[O-].CCCCCCCC(=O)[O-].[Zn+2],inactive

row,SMILES,Potency
1,CCc1cc(Cc2cc(CC)c(N)c(CC)c2)cc(CC)c1N,inactive
2,CC(C)(C)c1ccc(C(=O)O)cc1,inactive
3,O=C(Nc1cccc(C(F)(F)F)c1)c1cc(Br)cc(Br)c1O,inactive
4,CCCN(CCC)C(=O)C(CCC(=O)OCCCN1CCN(CCOC(=O)Cc2c(C)n(C(=O)c3ccc(Cl)cc3)c3ccc(OC)cc23)CC1)NC(=O)c1ccccc1 (stereo not given),inactive
5,O=C(NO)C1(NS(=O)(=O)c2ccc(Oc3ccc(F)cc3)cc2)CCOCC1,inactive
6,COC(=O)c1cc(Cl)ccc1OC,inactive
7,CCCCCCCCCOC(=O)c1ccc(O)cc1,inactive
8,CCCCCOc1ccccc1/C(=C\SC)n1ccnc1,inactive
9,Cc1ccc(O)c(C(C)(C)C)c1,inactive
10,Clc1ccccc1C(c1ccccc1)(c1ccccc1)n1ccnc1,inactive
11,CC(C)(C)CC(C)(C)c1ccc(OCCOCC[N+](C)(C)Cc2ccccc2)cc1,inactive
12,NC(=NCCCCCCN=C(N)/N=C(\N)Nc1ccc(Cl)cc1)/N=C(\N)Nc1ccc(Cl)cc1,inactive
13,Clc1ccc2nsnc2c1NC1=NCCN1,inactive
14,CCCCC(CC)CN=C(N)NC(N)=NCCCCCCN=C(N)NC(N)=NCC(CC)CCCC (stereo not given),inactive
15,CCN(CCC#N)c1ccc(N=Nc2c(Cl)cc([N+](=O)[O-])cc2Cl)cc1,inactive
16,COc1ccc(-c2ccc3cc(C(=O)O)ccc3c2)cc1C12CC3CC(CC(C3)C1)C2,inactive
17,CCCC/C=C/CCCCO,inactive
18,O=C1CCCc2c1cc1ccc3cccc4ccc2c1c34,inactive
19,N=C1C=CC(=C(c2ccc(N)cc2)c2ccc(N)cc2)C=C1,inactive
20,O=C(Nc1cccc(Cl)c1)OCC#CCCl,inactive
